The whole screen tested about 1,300 compounds, of which about 1,100 (85%) were called active. No stated cut-off is given here; in the data, active means inhibition above about 48%; inactive means the rest. So high a share suggests a set chosen from earlier hits. Only a sample is shown.

A word on the inhibition: it is the relative decrease from the control value, in per cent.

The assay is described as follows: yeast-expressed human NALP3 blockade – luminescence, single concentration, confirmation (AID 435006). Particulars: yeast expressing human NALP3, luminescence; at 10 µM; hits give high values.
Take `Nc1c(-c2cccc(Cl)c2)cnn1-c1cccc([N+](=O)[O-])c1`: the inhibition is 61.2% (active).

As to `COc1cc(N2C(=O)CSC2=S)cc(OC)c1OC`, the inhibition was 58.7% (active).

For `CCSc1nc2sc3c(c2c(=O)n1-c1ccc(C)cc1)CCN(C)C3`, the inhibition was 69.4% (active).

On to `CC(=O)[C@@]12O[C@@H]1C[C@H]1[C@@H]3CC[C@H]4C[C@@H](O)CC[C@]4(C)[C@H]3CC[C@@]12C`, for which the inhibition is 71.5% (active).

For `O=C(Nc1ccccc1Cl)/C(Cl)=C(\Cl)S(=O)c1ccccc1` (centres undefined), the inhibition was 64.3% (active).

Take `O=C(CSc1ncnc2c1oc1ccccc12)NC1CCCC1`: the inhibition was 67.6% (active).

On to `N#Cc1nc(COc2ccc(Cl)cc2)oc1N1CCCC1`, for which the inhibition is 30.3% (inactive).

As to `Cc1c(C(=O)N2CCCc3ccccc32)oc2ccccc12`, the inhibition was 47.6% (inactive).

For the compound `CC(C)C(=O)N1CCN(CCN=CC2=C(O)CC(c3ccco3)CC2=O)CC1` (centres undefined), the inhibition is 74.3% (active).

In the case of `Cc1ccc(-c2nn(C(C)(C)C)c3ncnc(N)c23)cc1`, the inhibition was 86.7% (active).

For the compound `N#Cc1nc(Cc2ccccc2)oc1NCCc1ccccc1`, the inhibition was 48.6% (active).

As for `Fc1ccccc1-c1cc2cc3c(cc2cn1)OCO3`, the inhibition was 51.1% (active).

`CC(C)n1c(COc2ccccc2)nc2ccccc21`: the inhibition is 70% (active).

Consider `O=C(NCc1ccc2c(c1)OCO2)c1c(O)nc2sccn2c1=O`, for which the inhibition was 75.2% (active).

Take `O=C(Nc1ccc(Oc2ccccc2)cc1)c1ccco1`: the inhibition is 44.5% (inactive).

For the compound `CCCc1nc2c(c(=O)c3ccccc3n2C)c(=O)n1C1CCCCCC1`, the inhibition was 30.2% (inactive).

Consider `CC1CC2=C(CC1/C=N/NC(N)=S)C(C)(C)CCC2` (centres undefined), for which the inhibition is -1.3% (inactive).

Consider `CCCNc1ncnc2sc(C)c(C)c12`, for which the inhibition is 60.5% (active).

Take `CN=C1C=C/C(=N/N=c2\ccn(O)cc2C)C=C1C`: the inhibition was 57.2% (active).

`Cc1csc(NC(=S)Nc2cccc(Cl)c2)n1`: the inhibition was -12% (inactive).

As for `Cc1cc(C)nc(NC(=O)Nc2ccccc2C(F)(F)F)n1`, the inhibition is 68.8% (active).

In the case of `C[C@@H]1C[C@@H]2O[C@H]2/C=C\C=C\C(=O)Cc2c(Cl)c(O)cc(O)c2C(=O)O1`, the inhibition is 72.4% (active).

As for `CC(=NCc1ccc2c(c1)OCO2)C1=C(O)c2ccccc2C1=O`, the inhibition was 67.5% (active).

As to `CC1(C)CCSC(/C=C/c2ccccc2)=N1`, the inhibition was 87.4% (active).

`CC(C)(c1ccccc1)c1ccc(OCCN)cc1`: the inhibition is 71.8% (active).

As to `O=C(COc1ccccc1F)Nc1nc(-c2ccccn2)cs1`, the inhibition was 55.5% (active).

As for `Cc1cc(C)c(/C=C2\C(=O)Nc3ccccc32)[nH]1`, the inhibition was 51.8% (active).

As for `Oc1ccc(Br)cc1/C=N/Nc1ccccn1`, the inhibition is 66.3% (active).

For `COc1cccc(/C=N/Nc2cc(C)nc(-c3ccccc3O)n2)c1O`, the inhibition is 25.5% (inactive).

Take `COCCCNC(=O)/C=C/c1ccc(OCc2c(F)cccc2Cl)cc1`: the inhibition is 27.1% (inactive).

Turning to `Oc1c(Cl)cc(Cl)c(Cl)c1Cc1c(O)c(Cl)cc(Cl)c1Cl`, the inhibition is 99% (active).

In the case of `CCN(CC)c1ccc(/C=N/Nc2nc(C)cc(C)n2)c(O)c1`, the inhibition was 40.4% (inactive).

As for `O=[N+]([O-])c1c(NCCO)cc(Sc2nc3ccccc3s2)c2nonc12`, the inhibition is 62.6% (active).

As to `O=[N+]([O-])/C=C/c1ccc2c(ccn2Cc2ccccc2)c1`, the inhibition is 78.7% (active).

Take `O=C(CSc1ccc(-c2ccc(-n3cccn3)cc2)nn1)Nc1ccc([N+](=O)[O-])cc1`: the inhibition was 41% (inactive).

For `Cc1cc(C(=O)COc2ccc(Br)cc2F)c(C)n1C1CC1`, the inhibition is 54.5% (active).

For `O=[N+]([O-])c1cccc(/C=N/Nc2ncc(Br)cn2)c1`, the inhibition was 72.2% (active).

Regarding `O=C(Oc1c(-c2ccco2)oc2ccccc2c1=O)c1cccnc1`, the inhibition is 78.3% (active).

On to `Cc1ccc(OCc2nc(C#N)c(N3CCCC3)o2)cc1`, for which the inhibition was 48.9% (active).

For the compound `O=C1CSC(=S)N1c1ccc(O)cc1`, the inhibition is 83.8% (active).

For `COc1ccccc1OCc1nc2ccccc2s1`, the inhibition is 47.1% (active).

As to `CCOC(=O)c1c(C)[nH]c(C(=O)COc2ccc3c(c2)OCO3)c1C`, the inhibition was 47% (inactive).

Turning to `Cc1cccc(NC(=S)NC(=O)c2ccc(Br)o2)c1`, the inhibition is 63.5% (active).

For `Cn1c(=O)c(C(=O)Nc2ncccn2)c(O)c2ccccc21`, the inhibition is 60.5% (active).

On to `Cc1ccc(OCc2nc3ccccc3n2C)cc1`, for which the inhibition was 78.3% (active).

Turning to `Cc1ccc2cccc(S(=O)(=O)N3CCN(c4ccccc4F)CC3)c2n1`, the inhibition was 65.9% (active).

As for `Cc1ccc(CSc2nsc(C)c2C#N)cc1`, the inhibition was 56.3% (active).

`O=C1C=C(c2ccc(Cl)cc2)C(=O)N1Nc1ccccc1`: the inhibition was 55% (active).

As to `O=C(CC(O)(C(F)(F)F)C(F)(F)F)Nc1ccc(Cl)c(Cl)c1`, the inhibition is 97.9% (active).

As for `O=C(Nc1ccccc1)c1cc2ccccc2[nH]1`, the inhibition was 73.6% (active).

In the case of `CC(C)Sc1ncnc2c1cnn2-c1ccccc1`, the inhibition is 48.7% (active).

As to `COc1ccccc1C(=O)Nc1ccc(NC(=O)c2ccco2)c(C)c1`, the inhibition was 60.8% (active).

With `Cn1c(=NC(=O)c2ccco2)sc2cccc(F)c21`, the inhibition was 60.5% (active).

On to `O=C(CCCN1C(=O)/C(=C\c2ccco2)SC1=S)Nc1cccc2ccccc12`, for which the inhibition was 52.9% (active).

Take `Cc1ccnc(Nc2nc3ccccc3s2)n1`: the inhibition was 73% (active).

As for `CCc1noc(C)c1C(=O)Nc1nc2ccc(OC)cc2s1`, the inhibition was 78.5% (active).

Consider `CCc1cc(C(=O)Nc2nnc(C3CC3)s2)sc1C`, for which the inhibition is 60.8% (active).

For `O=C(Nc1ccc2oc(-c3ccccc3F)nc2c1)c1ccco1`, the inhibition was 82.2% (active).

Take `COc1ccc(OCc2nnc3n2N=C(c2ccccc2)C(CC(=O)O)S3)cc1` (centres undefined): the inhibition was 16.8% (inactive).

Take `CN(C)c1ccnc2sc(C(=O)c3ccccc3)c(N)c12`: the inhibition was 68% (active).

Regarding `CCCN(CC1CC1)C(=S)NC(=O)c1ccccc1Br`, the inhibition was 47.1% (active).

In the case of `CC(C)C(=O)Nc1ccc2c(c1)oc1ccccc12`, the inhibition is 2.95% (inactive).

Take `Cc1ccc(O)c(NC(=O)c2cc(-c3ccco3)on2)c1`: the inhibition is 76% (active).

Take `CCCCCCC12CCC(C(=O)O)(CC1)CC2`: the inhibition was 66.8% (active).

The record behind these values is PubChem BioAssay AID435006 (Sanford-Burnham Center for Chemical Genomics, 2010).
